PubChem BioAssay (NCI)
“And” between values parts separate entries of the source, which are not always exact repeats. Equal values may be shown once. Compounds without any hit were thinned out: in the full panel of roughly 79,000, 15% have a hit. A number with no mark means an inactive call. The source made the active and inactive calls. No stated cut-off is given here; in the data, active means growth inhibition above about 70%; inactive means the rest.

Experiments:
[1] = NCI Yeast Anticancer Drug Screen. Data for the rad50 strain (AID 155);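 further: 0% = growth of vehicle-only cultures of the same strain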; details: S. cerevisiae rad50 strain growth inhibition, hits give high values
In short: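 Vehicle-treated cultures provide the reference for the growth inhibition reported for compound-exposed, repair-deficient yeast.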

[2] = NCI Yeast Anticancer Drug Screen. Data for the mec2-1 strain (AID 157); details: S. cerevisiae mec2-1 strain, hits give high values
In short: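 Mutant yeast (mec2-1) grown with compound; growth inhibition relative to vehicle control reported.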

[3] = NCI Yeast Anticancer Drug Screen. Data for the sgs1 mgt1 strain (AID 161);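 further: 0% = growth of cultures given vehicle only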; details: S. cerevisiae sgs1 mgt1 strain, hits give high values
In short: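 Yeast cells carrying a defined DNA-repair defect were exposed to test compounds. Growth inhibition was measured relative to vehicle-treated controls.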

[4] = NCI Yeast Anticancer Drug Screen. Data for the cln2 rad14 strain (AID 165);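 further: 0% = growth equal to vehicle treated cultures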; details: S. cerevisiae cln2 rad14 strain, hits give high values
In short: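 Readout is yeast growth inhibition versus vehicle-treated controls, using a strain with cln2 and rad14 alterations exposed to compound.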

[5] = NCI Yeast Anticancer Drug Screen. Data for the bub3 strain (AID 167); details: S. cerevisiae bub3 mutant strain, hits give high values
In short: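 Mutant yeast screening strain plus compound; vehicle-treated cultures serve as the 0% inhibition reference.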

[6] = NCI Yeast Anticancer Drug Screen. Data for the mlh1 rad18 strain (AID 175); details: S. cerevisiae mlh1 rad18 strain growth inhibition, hits give high values
In short: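 Genetically defined yeast (DNA repair-deficient) exposed to compounds; growth inhibition determined relative to vehicle.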

[7] = at 5.0 µM (retest, dose inferred, filed as 0.5)
[8] = at 50.0 µM (retest, dose inferred, filed as 5.0)

| SMILES | growth inhibition [1, 7] | growth inhibition [1, 8] | growth inhibition ([1]; at 50.0 µM) | growth inhibition [2, 7] | growth inhibition [2, 8] | growth inhibition ([2]; at 50.0 µM) | growth inhibition [3, 7] | growth inhibition [3, 8] | growth inhibition ([3]; at 50.0 µM) | growth inhibition [4, 7] | growth inhibition [4, 8] | growth inhibition ([4]; at 50.0 µM) | growth inhibition [5, 7] | growth inhibition [5, 8] | growth inhibition ([5]; at 50.0 µM) | growth inhibition [6, 7] | growth inhibition [6, 8] | growth inhibition ([6]; at 50.0 µM) |
| --- | --- | --- | --- | --- | --- | --- | --- | --- | --- | --- | --- | --- | --- | --- | --- | --- | --- | --- |
| CC(=O)O.CC(=O)[O-].CC(=O)[O-].[Co+3].[NH-]CC[NH-].[NH-]CC[NH-] | -5% | 94% (active) | 23.3% | -5% | 98% (active) | 10.3% | 2% | 97% (active) | -3.35% | -4% | 96% (active) | 31.6% | 38% | 98% (active) | -1.65% | -7% | 97% (active) | 4.05% |
| C[Si]1(C)CCCCC2(C1)C(=O)NC(=O)NC2=O | 0% | 17% | 16.4% | 4% | 20% | 2.6% | -1% | 58% | 51% | -3% | 5% | 16.5% | -5% | 13% | 10.8% | -17% | 3% | 8.5% |
| [C-]#[O+].[C-]#[O+].[C-]#[O+].[Cl-].[Ru+2].c1ccc([PH+](CC[PH+](c2ccccc2)c2ccccc2)CC[PH+](c2ccccc2)c2ccccc2)cc1 | 50% | 98% (active) | 91% (active) | 45% | 99% (active) | 92.8% (active) | 55% | 99% (active) | 93.1% (active) | 36% | 97% (active) | 92.2% (active) | 50% | 98% (active) | 92.4% (active) | 56% | 97% (active) | 91.1% (active) |
| C[n+]1[se]nc2cc(C(=O)c3ccccc3)ccc21 (tested in a mixture with another compound) | 99% (active) | 99% (active) | 99.3% (active) | 99% (active) | 99% (active) | 99.2% (active) | 98% (active) | 99% (active) | 99% (active) | 96% (active) | 99% (active) | 99% (active) | 98% (active) | 99% (active) | 99% (active) | 99% (active) | 99% (active) | 99.3% (active) |
| NCCBr | 0% | -26% | -8.5% and -19.5% | -1% | 1% | -7.65% and -21.2% | -3% | -4% | 6.55% and -5.6% | 3% | -3% | -23.7% and -8.9% | -25% | -6% | -0.55% and 1.2% | 4% | -2% | 2.25% and -0.05% |
| ClCCN(CCCl)CCN1c2ccccc2Sc2ccc(Cl)cc21 | 0% | 69% | 99% (active) | 1% | 75% (active) | 96.2% (active) | 0% | 97% (active) | 99.5% (active) | -1% | 49% | 98.5% (active) | -2% | 80% (active) | 97.1% (active) | 3% | 95% (active) | 98.9% (active) |
| CN(Cc1ccccc1)CC(O)c1ccc(Cl)cc1 (centres undefined) | -4% | 38% | 57.5% | -1% | 23% | 0.75% | 2% | 44% | 58.6% | 3% | 25% | 48.5% | 2% | 41% | 60.5% | 4% | 34% | 34.5% |
| c1ccc2c(c1)CCc1c-2[nH]c2ccccc12 | -67% | 79% (active) | 72.2% (active) | -8% | 77% (active) | 36.4% | -9% | 90% (active) | 71.7% (active) | -60% | 65% | 51.8% | -48% | 87% (active) | 89.8% (active) | -43% | 83% (active) | 83.2% (active) |
| S=C(S)N1CCOCC1 | 62% | 94% (active) | -11.9% | 50% | 84% (active) | 28.1% | 37% | 82% (active) | 42.7% | -2% | 75% (active) | -23.9% | 45% | 86% (active) | 98.3% (active) | 60% | 88% (active) | 19.5% |
| CCc1cc2c(cc1O)C(C)(C)CCC2(C)C | -1% | 7% | 98% (active) | -2% | -7% | 97.8% (active) | -3% | 7% | 52.5% | 5% | 10% | 98% (active) | 3% | 18% | 43% | 0% | 4% | 98% (active) |
| CC(C)(C)OC(=O)NC(CSC(c1ccccc1)(c1ccccc1)c1cccs1)C(=O)O (centres undefined) | 7% | 97% (active) | 95.7% (active) | 17% | 99% (active) | 69.2% | 7% | 99% (active) | 96.5% (active) | 23% | 99% (active) | 78.8% (active) | 9% | 99% (active) | 14.2% | 12% | 99% (active) | 83.2% (active) |
| Cc1ccc2c[c]1[Hg][CH2]COS2(=O)=O | 33% | 98% (active) | 94.7% (active) | 16% | 99% (active) | 98% (active) | 48% | 99% (active) | 97.5% (active) | 9% | 98% (active) | 98.7% (active) | -2% | 99% (active) | 99.2% (active) | 24% | 97% (active) | 98.2% (active) |
| O=C(c1ccc(Br)cc1)C1C(c2ccccc2)N1C1CCCCC1 (centres undefined) | 1% | 79% (active) | 95.7% (active) | 0% | 73% (active) | 96.6% (active) | -1% | 72% (active) | 96.5% (active) | -4% | 58% | 94.2% (active) | 4% | 94% (active) | 95% (active) | -2% | 86% (active) | 91% (active) |
| [Ni+2].[SH2+]C([SH2+])=Nc1ccccc1.[SH2+]C([SH2+])=Nc1ccccc1.c1ccc(C[P+](c2ccccc2)(c2ccccc2)c2ccccc2)cc1 | 14% | 91% (active) | 97.9% (active) | 26% | 88% (active) | 98% (active) | 21% | 91% (active) | 97.8% (active) | -6% | 87% (active) | 90.8% (active) | 8% | 85% (active) | 95.3% (active) | 40% | 98% (active) | 98.5% (active) |
| Cc1cccc2cc3ccccc3cc12 | 29% | 99% (active) | 95.3% (active) | 50% | 99% (active) | 97% (active) | 43% | 99% (active) | 85.9% (active) | 58% | 99% (active) | 91.1% (active) | 68% | 99% (active) | 95.7% (active) | 70% (active) | 99% (active) | 96.9% (active) |
| c1ccc(P(CCP(c2ccccc2)c2ccccc2)CCP(c2ccccc2)c2ccccc2)cc1 | 98% (active) | 98% (active) | 92.3% (active) | 94% (active) | 94% (active) | 93% (active) | 92% (active) | 92% (active) | 91% (active) | 84% (active) | 84% (active) | 5.95% | 96% (active) | 96% (active) | 92.8% (active) | 95% (active) | 95% (active) | 91.8% (active) |
| O=C(O)c1cc([N+](=O)[O-])c(Cl)c([N+](=O)[O-])c1Cl | 80% (active) | 99% (active) | 62.8% | 82% (active) | 99% (active) | 42.3% | 20% | 93% (active) | 46.9% | 38% | 100% (active) | 43.1% | 51% | 96% (active) | 64% | 70% (active) | 99% (active) | 49% |
| CC(Cc1ccccc1)N(C)Cc1ccc(-c2ccccc2)o1 (centres undefined) | 27% | 91% (active) | 31.2% | 7% | 75% (active) | 34% | 14% | 94% (active) | 63.6% | 16% | 88% (active) | 14.6% | 6% | 96% (active) | 20.6% | 12% | 91% (active) | 81.3% (active) |
